Experimental findings from PubChem BioAssay (NCI) are described below.

Common to all, as to assay: NCI-60 one-dose screen, 48 h (100 = growth as untreated, 0 = no growth, -100 = all killed)
Common to all, as to settings: 10 µM unless noted

Test [1] relates to HCT-15 colon.
Test [2] deals with HT29 colon.
The test system of test [3] is SNB-75 CNS.
The test system of test [4] is SNB-19 CNS.
For test [5], the system named is U251 CNS.
Test [6] relates to PC-3 prostate.
The subject of test [7] is SK-MEL-5 melanoma.
Test [8] concerns UACC-62 melanoma.
Test [9] has as its system LOX IMVI melanoma.
Test [10] relates to SK-MEL-28 melanoma.
Test [11] has as its system SK-MEL-2 melanoma.
Test [12] relates to EKVX NSCLC.
In test [13] the test system is SN12C renal.
The test system of test [14] is UO-31 renal.
Test [15] relates to TK-10 renal.
In test [16] the test system is ACHN renal.
The subject of test [17] is CAKI-1 renal.
Test [18] concerns A498 renal.
Test [19] relates to CCRF-CEM leukemia.
Test [20] has as its system MOLT-4 leukemia.

Structures are written as SMILES. About 83,000 compounds went through this panel and 20% of them were active in at least one assay; those are over-represented in the sample as a whole.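 Note: values are percent growth. 100 is the growth of untreated cells, values between 100 and 0 indicate rising inhibition; between -100 and 0 indicates cell death.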 A number with no mark means an inactive call. Activity calls are given as the source filed them. How the source made its calls: active means growth percent below 10; inactive means the rest.

Regarding `O=C(Cn1c(=O)sc2nc3ccccc3nc21)Nc1ncc(Cc2cccc(Cl)c2Cl)s1`, the growth in [1] is 98.7%; in [2], 107%; in test [3], 74.6%; in test [4], 93.4%; in test [5], 94.9%; in test [6], 87.9%. The growth in test [7] was 99.9%; in test [8], 79.1%; in [9] it was 94.6%; in test [10], 120%; in test [11], 103%; in [12], 75.1%. Moreover, the growth in [13] was 92.2%; in test [14], 65.5%; in test [15], 95.5%; in [16], 100%; in test [17], 71.7%; in [18], 113%. For the same compound, the growth in test [19] and in test [20] was 99.8% throughout.

As for `C[C@H](NC(=O)[C@@H](C)N)[C@H](Oc1ccc2c(cnn2-c2ccc(F)cc2)c1)c1ccc2c(c1)OCCO2`, the growth in test [1] is 34%; in [2] it was 2.47% (active); in test [3], 61.6%; in [4], 65.9%; in test [5] it was 34.7%; in [6], 44%. Moreover, the growth is -70% (active) in test [7]; -22.3% (active) in [8]; -67.3% (active) in [9]; -66.7% (active) in test [10]; 65.8% in [11]; 43.5% in test [12]. Moreover, the growth was 42.6% in test [13]; 18.5% in test [14]; 70.5% in test [15]; 59% in test [16]; 20.4% in test [17]; 91.2% in [18]. Further, the values for the growth in test [19] and in test [20] were 15.5% and 8.43% (active), respectively.

On to `CCCCCCCCn1ccc2cc(NC(=O)Cn3cc(CN4CCCCC4)nn3)ccc21`, for which the growth is -40.7% (active) in test [1]; -61.2% (active) in [2]; 73.4% in test [3]; -49.2% (active) in [4]; -53.6% (active) in test [5]; 54.6% in test [6]. The growth in test [7] is -93% (active); in test [8] it was -81.4% (active); in [9] it was -80.3% (active); in test [10], -85.4% (active); in test [11], 35.6%; in test [12], 85%. The growth in test [13] is 34.5%; in [14], -96.6% (active); in [15] it was 75.7%; in test [16], 57.5%; in [17], -45% (active); in test [18], 97%. Further, the growth in test [19] was 15.7%; in [20], 8.5% (active).

With `CCn1cc(C(=O)N/N=C/c2cccs2)c(=O)c2cc(F)c(N3CCNC(C)C3)c(F)c21` (stereo not given), the growth is 25% in [1]; -76.7% (active) in [2]; 88.5% in test [3]; 73% in [4]; 53.3% in test [5]; 76.3% in test [6]. The growth was 69.8% in test [7]; 96.5% in test [8]; -84.1% (active) in [9]; 89.9% in test [10]; 103% in test [11]; 34.1% in [12]. For the same compound, the growth in [13] was 70%; in test [14] it was 66.8%; in [15], 83.9%; in [16] it was 87.2%; in test [17] it was 46.5%; in [18], 104%. The growth in test [19] was 67.2%; in [20] it was 75.1%.

`C=C1CC[C@@H]2[C@](C)(COC(C)=O)[C@H](OC(C)=O)CC[C@@]2(C)[C@@H]1CC(Sc1ccccc1)C1=CCOC1=O` (stereo not given in full): the growth in [1] was -38.4% (active); in test [2], -39.3% (active); in test [3], 87%; in test [4], 51.8%; in test [5], 22.9%; in [6] it was 36.4%. Moreover, the growth is 13.5% in test [7]; -1.75% (active) in test [8]; -83.9% (active) in [9]; 6.34% (active) in test [10]; -1.66% (active) in test [11]; 57.7% in [12]. Further, the growth in test [13] was 1.3% (active); in [14], 35.6%; in test [15] it was 11.4%; in test [16], -13.7% (active); in [17] it was 90.6%; in [18], 86.3%. For the same compound, the growth in test [19] is -5.24% (active); in test [20] it was -3.93% (active).

For the compound `OCCOCCN(Cc1ccccn1)Cc1cc(I)cc(I)c1O`, the growth in test [1] was 24.2%; in test [2], 98.5%; in [3], 99.9%; in test [4], 94.7%; in [5], 83.5%; in test [6] it was 75.5%. The growth in [7] was 93.9%; in [8] it was 94.8%; in test [9], 62.3%; in test [10], 95.4%; in [11], 87.1%; in test [12], 87.7%. For the same compound, the growth in [13] was 89.8%; in [14], 42.9%; in test [15], 58.9%; in [16], 41.2%; in test [17] it was 23.7%; in [18], 89.9%. The results for the growth in test [19] and in test [20] were 81.9% and 86.2%, respectively.

With `O=S(=O)(Nc1cc(Br)c(O)c2ccccc12)c1ccc(F)cc1`, the growth in test [1] is 86.8%; in test [2], 113%; in test [3] it was 100%; in [4], 108%; in [5], 35.4%; in test [6], 32%. The growth in test [7] is 48.9%; in test [8] it was 54.2%; in test [9], 0.868% (active); in test [10], 81.1%; in [11], 87.8%; in [12], 109%. Further, the growth in [13] was 49.3%; in test [14], 48.5%; in test [15], 123%; in test [16] it was 71.2%; in test [17] it was 80.5%; in [18], 89.9%. The values for the growth in [19] and in test [20] were 11% and -40.3% (active), respectively.
